Assay results taken from the supplement of paper PMC13380429.

Test system: Vero E6 infected with SARS-CoV-2
Assay: inhibition of SARS-CoV-2 cytopathic effect; higher = more antiviral protection, active = above 15
Details: 48 h

Measured: inhibition of SARS-CoV-2 cytopathic effect

Nc1nc(OCc2cc(Br)cs2)c2[nH]cnc2n1 [lomeguatrib]
inactive: 1 nM -1% | 8.33 nM 0% | 100 nM 0.04% | 833.33 nM -0.89% | 10000 nM 0.11%

c1ccc2c(c1)OC[C@H](CNCCCOc1ccc3c(c1)OCO3)O2 [osemozotan]
inactive: 1 nM 2.23% | 8.33 nM 1.12% | 100 nM 3.35% | 833.33 nM 1.42% | 10000 nM 0.79%

O=C(O)CCC(=O)c1ccc(-c2ccccc2)cc1 [fenbufen]
inactive: 1 nM -1.6% | 8.33 nM 2.58% | 100 nM -0.25% | 833.33 nM -2.57% | 10000 nM -2.49%

O=C1OCCN1/N=C/c1ccc([N+](=O)[O-])o1 [furazolidone]
inactive: 1 nM 2.49% | 8.33 nM 3.22% | 100 nM 2.2% | 833.33 nM 1.08% | 10000 nM 0.23%

CCC(=O)N1CCN(c2ccc(-n3c(=O)ccc4cnc5ccc(-c6cnc7ccccc7c6)cc5c43)cc2C(F)(F)F)CC1 [torin-1]
inactive: 1 nM 1.59% | 8.33 nM -1.08% | 100 nM 0.88% | 833.33 nM -0.28% | 10000 nM -0.2%

CC(C)n1c(=O)n(C(=O)N[C@H]2C[C@H]3CC[C@@H](C2)N3C)c2ccccc21
inactive: 1 nM 3% | 8.33 nM 1.63% | 100 nM -0.05% | 833.33 nM -0.36% | 10000 nM -2.53%

CC1=NN(c2ccc(C)c(C)c2)C(=O)/C1=N\Nc1cccc(-c2cccc(C(=O)O)c2)c1O [eltrombopag]
inactive: 1 nM 2.51% | 8.33 nM 2.25% | 100 nM 2.06% | 833.33 nM 0.59% | 10000 nM 0.99%
